# Source: PubChem BioAssay (EPA / NIEHS)
# Active and inactive are the calls of the source. How the source made its calls: active means hit-call score of the fitted dose curve at least 0.9, where 1 is the maximum; inactive means score below 0.9.
# What was measured:
# [1] = BSK_BE3C_SRB: Viability Assessment in the BioMAP Diversity Plus: BE3C Assay (AID 2283028); settings: primary human bronchial epithelial cells;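 on AC50: fitted both ways so AC50 may mark signal gain or loss versus DMSO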
# Method in brief: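 Overt cytotoxicity was assessed as total protein in confluent human primary bronchial epithelial cultures 24 h after chemical addition, using 0.1% sulforhodamine B staining read at 560 nm.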
# [2] = read-out: Thrombomodulin, THBD (gene 7056); test: BSK_3C_Thrombomodulin: BioMAP Diversity Plus: 3C Assay for Thrombomodulin Biomarker Activity (AID 2283029); settings: primary human endothelial cells (HUVEC); actives raise or lower the signal
# Method in brief: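 Endothelial cells from umbilical vein are dosed with test chemical and incubated 24 h. Thrombomodulin is then quantified by ELISA, with DMSO serving as negative control and activity baseline.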
# [3] = read-out: Vascular endothelial growth factor receptor 2 (Homo sapiens) (UniProt P35968); test: BSK_4H_VEGFRII: BioMAP Diversity Plus: 4H Assay for Vascular endothelial growth factor receptor 2 (VEGFR2) Biomarker Activity (AID 2283031); settings: primary human endothelial cells (HUVEC); actives raise or lower the signal;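 on AC50: cell-surface VEGFR2 protein level quantified by ELISA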
# Method in brief: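 VEGFRII levels on human vascular endothelial primary cells were determined by ELISA at 24 hours post-dosing, with gain- or loss-of-signal fitted against DMSO controls.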
# [4] = read-out: Vascular cell adhesion molecule 1 (VCAM1), VCAM1 (gene 7412); test: BSK_4H_VCAM1: BioMAP Diversity Plus: 4H Assay for Vascular cell adhesion molecule 1 (VCAM1) Biomarker Activity (AID 2283033); settings: primary human endothelial cells (HUVEC); actives raise or lower the signal;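 on outcome: cell-surface VCAM-1 protein measured by ELISA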
# Method in brief: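 Chemicals are added to primary human umbilical vein endothelial cells. After 24 h, VCAM-1 levels are measured by ELISA. Values come from bidirectional fitting referenced to DMSO.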
# [5] = read-out: Interferon-gamma inducible Protein 10 (IP10), CXCL10 (gene 3627); test: BSK_BE3C_IP10: BioMAP Diversity Plus: BE3C Assay for Interferon-gamma inducible Protein 10 (IP10) Biomarker Activity (AID 2283034); settings: primary human bronchial epithelial cells; actives raise or lower the signal
# Method in brief: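 IP-10 quantified by ELISA serves as the endpoint. Cells: primary human bronchial epithelium, read 24 h after compound addition. Activity is derived by bidirectional fitting with DMSO as negative control.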
# [6] = read-out: Monokine induced gamma interferon (MIG), CXCL9 (gene 4283); test: BSK_BE3C_MIG: BioMAP Diversity Plus: BE3C Assay for Monokine induced gamma interferon (MIG) Biomarker Activity (AID 2283035); settings: primary human bronchial epithelial cells; actives raise or lower the signal;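 on outcome: MIG protein measured by ELISA in BE3C cultures after 24 h of dosing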
# Method in brief: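 ELISA quantified MIG after 24 h exposure of primary bronchial epithelial cultures, analysed in both directions relative to DMSO. Cytotoxicity tracked in parallel cultures by sulforhodamine B staining.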
# [7] = read-out: Transforming growth factor beta 1 (TGFb1), TGFB1 (gene 7040); test: BSK_BE3C_TGFb1: BioMAP Diversity Plus: BE3C Assay for Transforming growth factor beta 1 (TGFb1) Biomarker Activity (AID 2283036;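 on outcome: TGF-b1 protein level measured by ELISA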); settings: primary human bronchial epithelial cells; actives raise or lower the signal
# Method in brief: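 Bronchial epithelial primary cells are treated with test chemical, then TGF-b1 is quantified by ELISA after 24 hours. Values derive from bidirectional fitting against DMSO, with cytotoxicity checked by SRB staining in parallel cultures.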
# [8] = read-out: Plasminogen activator inhibitor-1 (PAI1), SERPINE1 (gene 5054); test: BSK_BE3C_PAI1: BioMAP Diversity Plus: BE3C Assay for Plasminogen activator inhibitor-1 (PAI1) Biomarker Activity (AID 2283037); settings: primary human bronchial epithelial cells; actives raise or lower the signal
# Method in brief: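 Values derive from bidirectional fitting against DMSO baseline of PAI-1 levels, measured by ELISA in human bronchial epithelial cells 24 h after compound addition.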
# [9] = read-out: urokinase plasminogen activator (uPA), PLAU (gene 5328); test: BSK_BE3C_uPA: BioMAP Diversity Plus: BE3C Assay for urokinase plasminogen activator (uPA) Biomarker Activity (AID 2283038); settings: primary human bronchial epithelial cells; actives raise or lower the signal;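 on outcome: uPA protein level quantified by ELISA in cell cultures; uPA read one day after compound addition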
# Method in brief: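 Measured by ELISA: uPA from human primary bronchial epithelial cells 24 h after chemical treatment. Values derive from bidirectional curve fitting with DMSO serving as negative control. Total protein by SRB staining in parallel wells flagged overt cytotoxicity.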
# [10] = read-out: Urokinase-type plasminogen activator receptor (uPAR), PLAUR (gene 5329); test: BSK_BE3C_uPAR: BioMAP Diversity Plus: BE3C Assay for Urokinase-type plasminogen activator receptor (uPAR) Biomarker Activity (AID 2283039); settings: primary human bronchial epithelial cells; actives raise or lower the signal;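 on outcome: uPAR protein level measured by ELISA on the cells; cells exposed to compound for one day before measurement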
# Method in brief: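 Steps: dose human primary bronchial epithelial cells, incubate 24 h, measure uPAR by ELISA, then fit gain- or loss-of-signal response bidirectionally relative to DMSO.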
# [11] = read-out: Interleukin-6 (IL6), IL6 (gene 3569); test: BSK_CASM3C_IL6: BioMAP Diversity Plus: CASM3C Assay for Interleukin-6 (IL6) Biomarker Activity for (AID 2283040); settings: primary human coronary artery smooth muscle cells; actives raise or lower the signal
# [12] = read-out: Interleukin-8 (IL8), CXCL8 (gene 3576); test: BSK_CASM3C_IL8: BioMAP Diversity Plus: CASM3C Assay for Interleukin-8 (IL8) Biomarker Activity (AID 2283042); settings: primary human coronary artery smooth muscle cells; actives raise or lower the signal;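 further: IL-8 protein level quantified by ELISA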
# [13] = read-out: Human Leukocyte Antigen - DR isotype (HLADR), HLA-DRA (gene 3122); test: BSK_CASM3C_HLADR: BioMAP Diversity Plus: CASM3C Assay for Human Leukocyte Antigen - DR isotype (HLADR) Biomarker Activity (AID 2283043); settings: primary human coronary artery smooth muscle cells; actives raise or lower the signal;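 further: cell-surface HLA-DR protein level quantified by ELISA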
# [14] = read-out: Macrophage colony-stimulating factor (MCSF), CSF1 (gene 1435); test: BSK_CASM3C_MCSF: BioMAP Diversity Plus: CASM3C Assay for Macrophage colony-stimulating factor (MCSF) Biomarker Activity (AID 2283044); settings: primary human coronary artery smooth muscle cells; actives raise or lower the signal;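 further: M-CSF protein amount quantified by ELISA after 24 h exposure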
# [15] = read-out: Low-density lipoprotein receptor (LDLR), LDLR (gene 3949); test: BSK_CASM3C_LDLR: BioMAP Diversity Plus: CASM3C Assay for Low-density lipoprotein receptor (LDLR) Biomarker Activity (AID 2283045); settings: primary human coronary artery smooth muscle cells; actives raise or lower the signal;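 further: LDLR protein level on the cell surface quantified by ELISA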
# [16] = read-out: Monocyte Chemoattractant Protein-1 (MCP1), CCL2 (gene 6347); test: BSK_CASM3C_MCP1: BioMAP Diversity Plus: CASM3C Assay for Monocyte Chemoattractant Protein-1 (MCP1) Biomarker Activity (AID 2283046); settings: primary human coronary artery smooth muscle cells; actives raise or lower the signal;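 further: MCP-1 level quantified by ELISA 24 h after dosing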
# [17] = BSK_CASM3C_Proliferation: Cell Proliferation Assessment in the BioMAP Diversity Plus: CASM3C Assay (AID 2283047); settings: primary human coronary artery smooth muscle cells;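 further: sulforhodamine B total protein stain as relative cell number at 560 nm; sub-confluent cells exposed 48 h before staining; fitted both ways against DMSO so gain or loss of cell number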
# [18] = read-out: Human Leukocyte Antigen - DR isotype (HLADR), HLA-DRA (gene 3122); test: BSK_BE3C_HLADR: BioMAP Diversity Plus: BE3C Assay for Human Leukocyte Antigen - DR isotype (HLADR) Biomarker Activity (AID 2283032); settings: primary human bronchial epithelial cells; actives raise or lower the signal
# Method in brief: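 Chemicals are dosed onto BE3C bronchial epithelial cultures of human origin and left 24 h. HLA-DR is then measured by ELISA, and the endpoint is fitted in both directions using DMSO as the activity baseline.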
# [19] = read-out: Tissue plasminogen activator (tPA), PLAT (gene 5327); test: BSK_BE3C_tPA: BioMAP Diversity Plus: BE3C Assay for Tissue plasminogen activator (tPA) Biomarker Activity (AID 2283041); settings: primary human bronchial epithelial cells; actives raise or lower the signal;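 on outcome: tPA level quantified by ELISA one day after compound addition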
# Method in brief: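 Gain- or loss-of-signal in tPA, measured by ELISA, derived by bidirectional fitting against DMSO. Cells: human primary bronchial epithelial; read at 24 h after chemical dosing.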
structure (smiles),measurement,setting,value
CCOc1cc(C(C)(C)C)ccc1C1COC(c2c(F)cccc2F)=N1 (stereo not given),AC50,[1],20 µM (active)
same,outcome,[2],inactive
same,AC50,[3],22.8 µM (active)
same,AC50,[4],37.4 µM (active)
same,AC50,[5],16.3 µM (active)
same,outcome,[6],inactive
same,outcome,[7],inactive
same,AC50,[8],19 µM (active)
same,AC50,[9],20 µM (active)
same,AC50,[10],6.6 µM (active)
same,outcome,[11],inactive
same,outcome,[12],inactive
same,outcome,[13],inactive
same,outcome,[14],inactive
same,outcome,[15],inactive
same,AC50,[16],32.5 µM (active)
same,AC50,[17],33 µM (active)
COP(=S)(OC)SCn1nnc2ccccc2c1=O,outcome,[1],inactive
same,outcome,[2],inactive
same,outcome,[3],inactive
same,outcome,[18],inactive
same,outcome,[4],inactive
same,outcome,[5],inactive
same,outcome,[6],inactive
same,outcome,[7],inactive
same,outcome,[8],inactive
same,outcome,[9],inactive
same,outcome,[10],inactive
same,outcome,[11],inactive
same,outcome,[12],inactive
same,outcome,[13],inactive
same,outcome,[14],inactive
same,outcome,[15],inactive
same,outcome,[16],inactive
same,outcome,[17],inactive
N#Cc1c(Cl)cccc1Cl,outcome,[1],inactive
same,outcome,[2],inactive
same,outcome,[3],inactive
same,outcome,[4],inactive
same,outcome,[5],inactive
same,outcome,[6],inactive
same,outcome,[7],inactive
same,outcome,[8],inactive
same,outcome,[9],inactive
same,outcome,[10],inactive
same,outcome,[11],inactive
same,outcome,[19],inactive
same,outcome,[12],inactive
same,outcome,[13],inactive
same,outcome,[14],inactive
same,outcome,[15],inactive
same,outcome,[16],inactive
same,outcome,[17],inactive
COc1ccc(-c2ccccc2)cc1NNC(=O)OC(C)C,outcome,[1],inactive
same,outcome,[2],inactive
same,outcome,[3],inactive
same,outcome,[18],inactive
same,outcome,[4],inactive
same,outcome,[5],inactive
same,outcome,[6],inactive
same,outcome,[7],inactive
same,outcome,[8],inactive
same,outcome,[9],inactive
same,outcome,[10],inactive
same,outcome,[11],inactive
same,outcome,[12],inactive
same,outcome,[13],inactive
same,outcome,[14],inactive
same,outcome,[15],inactive
same,outcome,[16],inactive
same,outcome,[17],inactive
COCC(=O)N(c1c(C)cccc1C)C(C)C(=O)OC (stereo not given),outcome,[1],inactive
same,outcome,[2],inactive
same,outcome,[3],inactive
same,outcome,[4],inactive
same,outcome,[5],inactive
same,outcome,[6],inactive
same,outcome,[7],inactive
same,outcome,[8],inactive
same,outcome,[9],inactive
same,outcome,[10],inactive
same,outcome,[11],inactive
same,outcome,[12],inactive
same,outcome,[13],inactive
same,outcome,[14],inactive
same,outcome,[15],inactive
same,outcome,[16],inactive
same,outcome,[17],inactive
CSC(=O)c1c(C(F)F)nc(C(F)(F)F)c(C(=O)SC)c1CC(C)C,AC50,[1],16.8 µM (active)
same,outcome,[2],inactive
same,outcome,[3],inactive
same,outcome,[4],inactive
same,outcome,[5],inactive
same,outcome,[6],inactive
same,outcome,[7],inactive
same,outcome,[8],inactive
same,outcome,[9],inactive
same,outcome,[10],inactive
same,AC50,[11],3.97 µM (active)
same,outcome,[19],inactive
same,outcome,[12],inactive
same,outcome,[13],inactive
same,outcome,[14],inactive
same,outcome,[15],inactive
same,outcome,[16],inactive
same,outcome,[17],inactive
OC(c1ccc(Cl)cc1)(c1ccc(Cl)cc1)C(Cl)(Cl)Cl,AC50,[1],12.9 µM (active)
same,AC50,[2],0.258 µM (active)
same,AC50,[3],20 µM (active)
same,AC50,[18],11.5 µM (active)
same,AC50,[4],28.3 µM (active)
same,AC50,[5],12.2 µM (active)
same,AC50,[6],14.5 µM (active)
same,AC50,[7],31.2 µM (active)
same,AC50,[8],13.9 µM (active)
same,outcome,[9],inactive
same,outcome,[10],inactive
same,outcome,[11],inactive
same,AC50,[19],13.1 µM (active)
same,AC50,[12],33.4 µM (active)
same,outcome,[13],inactive
same,AC50,[14],36.2 µM (active)
same,outcome,[15],inactive
same,AC50,[16],35.2 µM (active)
same,AC50,[17],30.4 µM (active)
